Shown are actives, neighbours in structure and some others; about 21% of the full set was active somewhere.
CHX counter: affects cycloheximide protein synthesis inhibition readout, counter-screen; 300,000 compounds, 12% hits; cell reporter, cycloheximide protein synthesis inhibition counterscreen; AID 2314; max response, %; in the data active = max response mostly above about 13%, no sharp cut-off; inactive = mostly below about 14%; also: read at 38.3 µM for the half of the compounds with a filed dose
Shiga inhibitor: Shiga toxin inhibition | Vero cells, Shiga toxin protein synthesis inhibition reporter | inhibition, % at 38.7 µM | 290,000 compounds, 9.2% hits; in the data active = inhibition mostly above about 28%, no sharp cut-off; inactive = mostly below about 43%
Pf growth 96h: P. falciparum growth inhibition at 96 hour, primary screen for plastid delayed-death inhibitors. P. falciparum luciferase reporter growth, 96 h. Potency, µM (titrated, usually from 28.7 µM), usual class: inhibitors. 320,000 compounds, 6.9% hits
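Compounds incubated with erythrocytes infected by luciferase-expressing P. falciparum (2% hematocrit, 0.05% parasitemia final) for 96 hours, 37 C in 5% CO2. Growth inhibition scored as decreased luciferase luminescence.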
Pf growth 48h: P. falciparum growth inhibition at 48 hours (one generation). P. falciparum luciferase growth in erythrocytes, 48 h. Potency, µM (highest dose often 28.7 µM), actives largely listed as inhibitors. 310,000 compounds, 5.9% hits. AID 504832
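Luminescence readout; reporter = integrated firefly luciferase in P. falciparum. RBC culture at 2% hematocrit, 0.1% parasitemia final, 37 C/5% CO2; decreased signal taken as growth inhibition.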
Hits are given with their value; n = inactive; u = inconclusive; x = no result given; [ ] = another dose, or the depositor's remark. Unless noted, calls follow the shape of the dose curve; as a rule, active = well fitted inhibition curve with a large enough effect; inconclusive = small, poorly fitted or top-dose-only effect, or another doubt; inactive = no such curve, though single readings can be large or run the other way.

SMILES	CHX counter	Shiga inhibitor	Pf growth 96h	Pf growth 48h
NC(N)=NS(=O)(=O)c1ccc(N/C=C/C(=O)c2ccc(Cl)c(Cl)c2)cc1	n	n	n	u
CCc1ccc(Nc2nnc(SCC(=O)Nc3cccnc3Cl)s2)cc1	20	30	u	n
O=C(Nc1ccccc1F)C1CCN(S(=O)(=O)c2cccnc2)CC1	n	n	n	n
Cc1cc(NC(=O)CSc2nc3ccccc3[nH]2)n(-c2ccccc2)n1	n	n	4.7µM	1.9µM
C=C(C)CSc1nc2nc(C)cc(C)n2n1	n	n	n	n
CC(C)OP(=O)(CCP(=O)(OC(C)C)OC(C)C)OC(C)C	n	n	n	n
CCOc1cc(N2CCOCC2)c(OCC)cc1NC(=O)c1c(-c2ccccc2Cl)noc1C	n	n	u	5.86µM
COc1ccc(OC)c(NC(=O)c2ccccc2SC)c1	n	n	x	n
Cc1cccc(CN2CCc3c([nH]c4ccccc34)C2C(C)(C)C)n1 (stereo unspecified)	n	n	u	u
Cc1cc(C)n2cc(CSc3nnnn3-c3ccc(Cl)cc3)nc2n1	n	n	n	n
O=C(O)C(Cc1ccccc1)Nc1ccc([N+](=O)[O-])cc1[N+](=O)[O-] (stereo unspecified)	20.3	n	6.57µM	u
Nc1c(Cl)nc(-c2ccccc2)nc1Cl	14	n	n	n
Oc1cccc(/C=N/N2CCN(c3ccccn3)CC2)c1	40	128	n	n
CCN(CC)C(=O)c1ccc(NC(=O)c2ccc(-c3nn(C)c(=O)c4ccccc34)cc2)cc1	n	n	10µM	n
CCc1nnc(NC(=O)CCC(=O)NCCc2ccccc2)s1	n	n	n	n
COc1ccc(C2CC(c3ccc4ccccc4c3OC(C)=O)=NN2C(=O)/C=C/c2ccccc2)cc1 (stereo unspecified)	n	n	u	12µM
N#C/C(=N\Nc1ccc(Br)cc1)C(=N)N1CCOCC1	69.1	107.2	n	n
Cc1onc(-c2ccccc2)c1C(=O)N1CCN(C/C=C/c2ccccc2)CC1	n	n	2.1µM	x
CNC(=O)c1ccc(OC2CSC2)cc1	n	n	n	n
Nc1nnc(CC(=O)N/N=C/c2ccccc2OCc2ccccc2F)s1	n	n	n	n
Cc1ccc(C)c(NC(=O)c2nc(-c3ccccc3)n(-c3ccccc3)n2)c1	n	n	9.28µM	x
CC(C)(C)NC(=O)C(c1ccncc1)N(Cc1cccs1)C(=O)Cn1nnc(-c2cccs2)n1 (stereo unspecified)	n	n	u	2.9µM
CC(OC(=O)CCCNC(=O)c1ccc(Cl)cc1)C(=O)N(C)Cc1ccccc1 (stereo unspecified)	n	n	n	n
O=C(NCCCl)Nc1ccccc1OCCOc1ccccc1NC(=O)NCCCl	n	n	2.08µM	2.08µM
C/C(=N\NC(=O)c1ccco1)c1cccc2ccccc12	n	n	n	9.3µM
SMILES	CHX counter	Shiga inhibitor	Pf growth 96h	Pf growth 48h
Cc1nn(C)c(C)c1S(=O)(=O)N(CC(=O)NCc1cccs1)c1ccc(C(C)C)cc1	n	n	9.3µM	n
Cc1nc2ccccc2c(=O)n1-c1ccc(Br)cn1	27.0	55.5	n	n
CCOc1ccc(NC(=NCc2ccc3c(c2)OCO3)SC2CC(=O)N(c3ccccc3)C2=O)cc1 (stereo unspecified)	n	n	u	u
Cc1cc(C)c2oc(C(=O)Nc3ccc(S(=O)(=O)N4CCCC(C)C4)cc3)cc(=O)c2c1 (stereo unspecified)	n	n	n	n
COc1ccc(NC(=O)c2ccc3c(c2)C(=O)N(Cc2cccnc2)C3=O)cc1	n	n	x	n
COc1cccc(CC2(CO)CCN(Cc3cnc(N4CCOCC4)s3)CC2)c1	n	n	n	n
CCSc1ccc(-c2nn(-c3ccccc3)cc2/C=C(/C#N)C(=O)NCCCOC)cc1	n	n	u	1.9µM
CCn1cnc2c(oc3ccccc32)c1=O	24	n	n	n
C/C(=N/NC(=O)c1cccs1)c1ccc(NC(=O)COc2ccc(Cl)cc2)cc1	36.3	79.3	n[5.75 µM]	n
COc1ccccc1C(CNC(=O)c1ccc(NS(=O)(=O)c2ccc(F)c(C)c2)cc1)N1CCCC1 (stereo unspecified)	x	x	11.7µM	9.28µM
Cc1ccc(S(=O)(=O)N(CCC(=O)NCc2ccc(S(N)(=O)=O)cc2)c2ccccc2)cc1	x	x	u	n
O=[N+]([O-])c1ccccc1/C=N/N1CCN(Cc2ccccc2)CC1	45.3	x	u	n
CNCc1cc2ccc(C)cc2[nH]c1=O	n	n	n	n
CCOc1ccc(CN2CCC(n3nccc3NC(=O)CCCc3ccccc3)CC2)cc1	n	n	n	u
O=C(NC1CC1)c1sccc1-n1cccc1	n	n	x	n
Cc1cccc(NC(=O)c2cnn3ccccc23)c1C	50.3	77.8	n	n
Cc1ccc(SCc2cc(=O)[nH]c(Nc3nc(C)c4ccc(C)cc4n3)n2)cc1	n	n	u	n
c1cnc(-c2noc(CN3CCN(C4CCCC4)CC3)n2)cn1	n	n	n	n
COc1ccc(C2C(C(=O)c3ccco3)=C(O)C(=O)N2c2nnc(C)s2)cc1OC (stereo unspecified)	n	n	n	n
COc1ccc(CC(=O)NNS(=O)(=O)c2ccc([N+](=O)[O-])cc2)cc1OC	n	n	n	n
CC(C(=O)Nc1ccc(Cl)cc1Cl)N1C(=O)NC2(CCCC2)C1=O (stereo unspecified)	n	n	n	n
COC(CN(C(=O)CCl)C(C(=O)NC1CCCCC1)c1ccccc1C)OC (stereo unspecified)	n	n	u	15µM
CC1(C)CNC(=O)c2sc(NC(=O)c3ccccc3)nc2C1	51	109	u	n
CCCNC(=O)c1ccc2c(c1)ncn2-c1ccccc1OC	11.6	n	n	u
CC(=O)c1cc(C(=O)NC2CCCc3c2cnn3-c2cc(C)cc(C)c2)[nH]n1 (stereo unspecified)	29	35	n	n
SMILES	CHX counter	Shiga inhibitor	Pf growth 96h	Pf growth 48h
Cc1ccc(C(=O)NNC(=S)NC(=O)c2ccco2)cc1	n	n	u	u
CC(=O)N(CC(=O)Nc1nn(-c2ccccc2)nc1C(N)=O)Cc1ccccc1	n	n	x	1µM
O=C(CN1C2CCCC1CC(NC(=O)c1ccccc1)C2)Nc1ccccc1C(F)(F)F (stereo unspecified)	n	n	n	u
O=C(COC(=O)c1ccccc1C(=O)OCC(=O)NCCc1c[nH]c2ccccc12)NCCc1c[nH]c2ccccc12	x	x	12µM	9.3µM
Cc1ccccc1CNC(=O)C1CCC(=O)N(C2CCCCCC2)C1 (stereo unspecified)	n	n	n	n
Cc1cc(S(=O)(=O)Nc2ccc(C(=O)NCCCN3CCCC3=O)cc2)ccc1F	x	x	n	n
CCOc1ccc(-n2c(C)nc(O)c2N=Nc2ccccc2)cc1	17	n	n	n
